Experimental findings from PubChem BioAssay (NCI) are described below.

Some test systems named below: SNB-75 CNS; SNB-19 CNS; U251 CNS; PC-3 prostate; SK-MEL-5 melanoma; UACC-62 melanoma; LOX IMVI melanoma; SK-MEL-28 melanoma; SK-MEL-2 melanoma; SN12C renal; UO-31 renal; TK-10 renal; ACHN renal; CAKI-1 renal; A498 renal; CCRF-CEM leukemia; MOLT-4 leukemia; SR leukemia; EKVX NSCLC.
Assay in all cases: NCI-60 one-dose screen, 48 h (100 = growth as untreated, 0 = no growth, -100 = all killed)
Holding throughout (conditions): 10 µM

Compounds without any hit were thinned out: in the full panel of roughly 83,000, 20% have a hit.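 Results are percent growth after 48 hours of single-concentration exposure. 100 means growth as in untreated cells, lower positive values show inhibition; negative values down to -100 show cell death.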 A number with no mark means an inactive call. Activity calls are given as the source filed them. The calls were made as follows: active = growth percent below 10; inactive = the rest.

For `COc1cc(/C=C/C(=O)c2ccc(Cl)cc2)ccc1OS(=O)(=O)c1ccc(C)cc1`, the growth in the test with SNB-75 CNS was 105%; in the test with SNB-19 CNS it was 98.5%; in the test on U251 CNS, 83.7%; in the test on PC-3 prostate, 76.1%; with SK-MEL-5 melanoma, 100%; with UACC-62 melanoma, 79.4%. The growth in the test on LOX IMVI melanoma is 2.55% (active); in the test with SK-MEL-28 melanoma, 106%; in the test with SK-MEL-2 melanoma it was 108%; with SN12C renal it was 86.6%; with UO-31 renal it was 74.2%; in the test on TK-10 renal, 116%. The growth was 94.3% in the test with ACHN renal; 82.5% in the test with CAKI-1 renal; 86.3% in the test with A498 renal; 12.9% with CCRF-CEM leukemia; -2.36% (active) with MOLT-4 leukemia; -13.8% (active) in the test on SR leukemia.

As for `CN(CCc1ccccn1)c1ccccc1`, the growth was 92% with SNB-75 CNS; 102% with SNB-19 CNS; 101% with PC-3 prostate; 103% with SK-MEL-5 melanoma; 98% in the test with UACC-62 melanoma; 102% in the test on LOX IMVI melanoma. Further, the growth in the test with SK-MEL-28 melanoma was 101%; in the test with SK-MEL-2 melanoma, 101%; in the test on SN12C renal it was 104%; in the test on UO-31 renal, 97.9%; with TK-10 renal, 104%; with ACHN renal, 102%. Also, the growth with A498 renal is 109%; with CCRF-CEM leukemia, -0.411% (active); with MOLT-4 leukemia, 59.9%; with SR leukemia, 87.5%.

For the compound `c1ccc(CP(Cc2ccccc2)c2ccccc2)cc1`, the growth is 101% in the test on SNB-75 CNS; 105% in the test with SNB-19 CNS; 93.6% with U251 CNS; 86.2% in the test with PC-3 prostate; 99% in the test with SK-MEL-5 melanoma; 99.3% in the test on UACC-62 melanoma. Also, the growth in the test on LOX IMVI melanoma is 86.8%; in the test on SK-MEL-28 melanoma, 110%; with SK-MEL-2 melanoma it was 97%; with SN12C renal, 100%; in the test with UO-31 renal, 73.8%; with TK-10 renal, 98.6%. In addition, the growth was 102% in the test on ACHN renal; 92.3% in the test on CAKI-1 renal; 103% in the test on A498 renal; 89.5% in the test on CCRF-CEM leukemia; 92.5% in the test with MOLT-4 leukemia; 82.3% in the test on SR leukemia.

Take `O=C1c2ccc3c4c(ccc(c24)C(=O)N1CCNCc1ccccc1)C(=O)N(CCNCc1ccccc1)C3=O`: the growth in the test with SNB-75 CNS was 105%; in the test on SNB-19 CNS it was 8.03% (active); with U251 CNS, -46.3% (active); with PC-3 prostate it was 28.3%; in the test with UACC-62 melanoma it was -31.6% (active); with LOX IMVI melanoma, -47.9% (active). In addition, the growth is 6% (active) with SK-MEL-28 melanoma; 119% with SK-MEL-2 melanoma; -65.6% (active) with EKVX NSCLC; -47.3% (active) in the test with SN12C renal; -59% (active) in the test with UO-31 renal; 63.4% in the test with TK-10 renal. Besides, the growth in the test with CAKI-1 renal was -56.2% (active); in the test on CCRF-CEM leukemia, -6.55% (active); in the test on MOLT-4 leukemia, -9.12% (active); with SR leukemia, -8.22% (active).

With `O=C(Nc1cccc(Cl)c1)Nc1nccs1`, the growth in the test with SNB-75 CNS is 91.6%; in the test with SNB-19 CNS, 83.4%; in the test on U251 CNS it was 94.1%; with PC-3 prostate, 94.5%; in the test on UACC-62 melanoma, 79.8%; in the test with LOX IMVI melanoma, 94.1%. Moreover, the growth in the test on SK-MEL-28 melanoma is 103%; with SK-MEL-2 melanoma, 97.2%; with EKVX NSCLC, 98.1%; in the test on SN12C renal, 87.7%; in the test with UO-31 renal, 89.9%; with TK-10 renal it was 109%. Also, the growth is 98.5% in the test on ACHN renal; 99.2% in the test with A498 renal; 83.2% in the test on CCRF-CEM leukemia; 101% in the test with MOLT-4 leukemia; 78.5% in the test on SR leukemia.

For `CC(C)(C#N)Nc1ccccc1`, the growth was 79.5% with SNB-75 CNS; 98.9% with SNB-19 CNS; 95.4% with U251 CNS; 108% in the test with PC-3 prostate; 107% in the test on SK-MEL-5 melanoma; 98.5% in the test with UACC-62 melanoma. In addition, the growth in the test with LOX IMVI melanoma was 97.8%; in the test on SK-MEL-28 melanoma, 111%; with SK-MEL-2 melanoma it was 109%; in the test with SN12C renal, 98.8%; with UO-31 renal it was 103%; in the test with TK-10 renal, 115%. Also, the growth in the test on ACHN renal is 97.8%; in the test on CAKI-1 renal it was 83.5%; with A498 renal it was 103%; with CCRF-CEM leukemia it was 97.1%; in the test on MOLT-4 leukemia it was 102%; in the test on SR leukemia it was 116%.

For `COc1ccc(/C=C2/CN(C(=O)c3ccccc3F)C/C(=C\c3ccc(OC)cc3)C2=O)cc1`, the growth was 77% in the test on SNB-19 CNS; 9.44% (active) with U251 CNS; 52% in the test on PC-3 prostate; 48.6% in the test with SK-MEL-5 melanoma; 56.5% with UACC-62 melanoma; -54.5% (active) in the test with LOX IMVI melanoma. Besides, the growth was 69.4% in the test with SK-MEL-28 melanoma; 94.1% in the test with SK-MEL-2 melanoma; 65.7% in the test with SN12C renal; 46.1% with UO-31 renal; 130% in the test with TK-10 renal; 65.2% in the test on ACHN renal. Also, the growth in the test on CAKI-1 renal is 67.6%; in the test on A498 renal it was 122%; in the test on CCRF-CEM leukemia, 4.22% (active); with MOLT-4 leukemia, 23.5%; with SR leukemia, -23.2% (active).
